About 4,300 (8.3%) of roughly 52,000 compounds were called active. Rule as the data show it: active = survival mostly below about 52% (no sharp cut-off); inactive = mostly above about 56%. This excerpt belongs to a sample that is enriched for actives.

The subject of the experiment is DeltatarO mutant. The experiment can be described thus: growth inhibition of S. aureus wild type versus tarO mutant, primary screen, teichoic acid synthesis inhibitors, RN4220, OD600 (AID 463173). To be noted: OD600, 18 h, hits give low values, screened at 18.75 µg/mL (by protocol).
`COc1cc(NC(=O)c2cc(Cl)c(OC)c(Cl)c2)ccc1NC(=O)c1cc2ccccc2o1`: the survival is 82% (inactive).

As for `Cc1cccc2nc(-c3ccccn3)c(Nc3ccccc3)n12`, the survival was 24% (inactive).

`O=C(NCc1ccccc1)c1ccc2c(c1)N(Cc1ccccc1F)C(=O)c1ccccc1S2=O` (configuration not stated): the survival is 92% (inactive).

Regarding `COc1cc(/C=C(\C#N)C(=O)NCC2CCCO2)ccc1O` (configuration not stated), the survival was 83% (inactive).

Consider `CCOC(=O)c1ccccc1Nc1cc(C)nc2nc(-c3ccco3)nn12`, for which the survival is 128% (inactive).

As for `Cc1cccc(N2CCN(C(=O)C3CCCN(S(=O)(=O)c4ccc5c(c4)oc(=O)n5C)C3)CC2)c1C` (configuration not stated), the survival was 84% (inactive).

Regarding `O=S1(=O)N=C(SCCO)c2ccccc21`, the survival was 85% (inactive).

`COc1ccc(S(=O)(=O)n2nc(-c3ccco3)nc2NCc2ccc(OC)c(OC)c2)cc1`: the survival is 55% (inactive).

Take `COc1ccc(Cc2nnc(C(=O)NCCCN3CCN(c4ccccc4F)CC3)o2)cc1OC`: the survival is 78% (inactive).

On to `CCCCC1CCC(CCCC(C)CCC(=O)O)CC1` (configuration not stated), for which the survival was -4% (active).

For `CCCn1c(CN2CCN(c3ccc(OC)cc3)CC2)nc2c1c(=O)[nH]c(=O)n2C`, the survival was 91% (inactive).

With `Cc1ccc2oc(=O)c3cnn(CC(=O)Nc4cccc(C(F)(F)F)c4)c3c2c1`, the survival is 87% (inactive).

Take `Cc1ccc(-c2noc(CNC(=O)c3ccccc3)n2)cc1`: the survival is 63% (inactive).

Consider `CCOc1ccccc1CNC(=O)C1CCN(C(=O)N2CC(CC)Oc3ccc(C)cc32)CC1` (configuration not stated), for which the survival was 71% (inactive).

Consider `COc1ccc(CCNC(=O)Cn2c(=O)n(-c3cc(OC)c(OC)c(OC)c3)c(=O)c3ccccc32)cc1OC`, for which the survival is 81% (inactive).

Turning to `COc1ccc(N(C(=O)/C=C\C(=O)Nc2ccc(Cl)cc2)C(C(=O)NCc2ccco2)c2ccc(C)cc2)cc1` (configuration not stated), the survival is 115% (inactive).

As to `COc1ccc(C2CC(=O)c3c([nH]c(C(=O)OCCOc4ccccc4)c3C)C2)cc1OC` (configuration not stated), the survival is 99% (inactive).

For `O=C(c1ccco1)n1nc(-c2ccccc2)nc1NCc1ccc(Cl)cc1`, the survival was 91% (inactive).

Turning to `CCN1C(=O)C(Cc2nc3ccccc3c(=O)n2-c2cccc(C)c2)c2ccccc21` (configuration not stated), the survival is 50% (inactive).

Turning to `O=C(/C=C/c1ccco1)Nc1ccc(-c2cc3ccccc3oc2=O)cc1`, the survival was 50% (inactive).

With `Cc1ccccc1C(=O)Nc1ccccc1C(=O)OCc1cc(=O)n2ccsc2n1`, the survival was 77% (inactive).

As to `CCCc1nn2c(=O)cc(COC(=O)c3ccc(NC(=O)COc4ccc(F)cc4)cc3)nc2s1`, the survival is 37% (active).

Regarding `Cc1ccc(S(=O)(=O)c2nc(-c3cccs3)oc2SC(C)C)cc1`, the survival was 66% (inactive).

Take `CC1=C(C(=O)Nc2ccccc2)C(c2ccc(C)o2)NC(=S)N1` (configuration not stated): the survival was 61% (active).

With `O=C(COc1ccc2oc3c(c2c1)CCCC3)Nc1ccc(Cl)cc1`, the survival was 85% (inactive).

As for `O=C(O)c1ccc(-n2c(/C=C\c3ccc(O)cc3)nc3ccccc3c2=O)cc1`, the survival is 58% (active).

As for `O=C(Nc1ccc(F)c(Cl)c1)N1CCC2(CC1)Oc1ccccc1C(=O)N2Cc1ccccc1F`, the survival was 55% (inactive).

Consider `CCOc1ccc(NC(=O)C(CC(C)C)N2Cc3ccccc3C2=O)cc1` (configuration not stated), for which the survival was 130% (inactive).

With `Cc1cccc(C)c1NS(=O)(=O)c1ccc(NS(=O)(=O)c2ccc3c(c2)OCCO3)cc1`, the survival is 110% (inactive).

Turning to `COCCNC(=O)Cn1nc(N2CCN(c3ccccc3OC)CC2)ccc1=O`, the survival was 94% (inactive).

Take `Cc1c(C)c2cc3c(c(C)c2oc1=O)OCN(CCc1ccc(F)cc1)C3`: the survival is 41% (active).

In the case of `O=c1c2c(-c3ccc(Cl)cc3)ccnc2[nH]n1-c1ccccc1`, the survival was 67% (inactive).

Consider `N#Cc1ccccc1NC(=O)C(=O)NCC(c1ccc2c(c1)OCO2)N1CCOCC1` (configuration not stated), for which the survival was 71% (inactive).

In the case of `CCc1ccc(CNC(=O)CCn2c(=O)c3cccn3c3ccc(F)cc32)cc1`, the survival is 91% (inactive).

As to `CNC(=O)C1CCC(Cn2c(=O)c3sccc3n(CC(=O)NCc3ccc(C)cc3)c2=O)CC1` (configuration not stated), the survival was 80% (inactive).

`CCc1ccc(CN(Cc2ccco2)c2cnc(S(C)(=O)=O)nc2C(=O)Nc2ccccc2Cl)cc1`: the survival was 101% (inactive).

For `Cc1c(CC(=O)NCc2ccccc2Cl)c(=O)oc2cc(O)ccc12`, the survival was 44% (active).

As for `COc1ccc(-c2noc(-c3ccc(N4CCCCC4)c([N+](=O)[O-])c3)n2)cc1`, the survival was 37% (active).

For `COc1cc(NC(=O)N2CCC(CN3CCc4ccccc4C3)CC2)cc(OC)c1`, the survival is 70% (inactive).

Turning to `Cc1nn(C(C)C(=O)NCc2ccco2)c(=O)c2nn(-c3ccccc3)c(C)c12` (configuration not stated), the survival is 37% (active).

On to `CCOC(=O)Cc1c(C(=O)OCC)nnc2c(-c3ccccc3)c(C)nn12`, for which the survival was 75% (inactive).

`O=C(Cn1ccc2cc(S(=O)(=O)N3CCCCC3)ccc21)NCCc1ccccc1Cl`: the survival is -4% (active).

For the compound `COc1ccc2cc(CN(Cc3nnnn3Cc3ccccc3)C3CCCC3)c(=O)[nH]c2c1`, the survival is 96% (inactive).

`Cc1cc(S(=O)(=O)Nc2ccc3oc4c(c3c2)CCCC4)ccc1Cl`: the survival is 41% (active).

For the compound `Cc1ccc(-c2noc(CSc3nnc(C)n3-c3ccc(C)c(C)c3)n2)cc1`, the survival is 75% (inactive).

Regarding `Cc1ccccc1NC(=O)Nc1nnc(N2CCCCCC2)s1`, the survival is 94% (inactive).

On to `COc1cc(NC(=O)N(Cc2ccco2)C2CCN(C(C)=O)CC2)cc(OC)c1OC`, for which the survival was 134% (inactive).

Regarding `CCOC(=O)c1cc2c(=O)n3ccccc3nc2n(C(C)C)c1=NC(=O)c1c(-c2c(F)cccc2Cl)noc1C`, the survival is 151% (inactive).

Consider `COc1ccc(CNC(=O)CN2C(=O)CCn3nc(-c4ccccc4)cc32)c(OC)c1`, for which the survival is 69% (inactive).

As for `Cc1ccc(SCC(=O)Nc2ccc3oc(-c4ccccc4F)nc3c2)cc1`, the survival is 57% (active).

As for `O=C(c1cc2sccc2n1Cc1ccccc1)N(Cc1ccco1)Cc1cccs1`, the survival is 96% (inactive).

As to `CC1CCN(C(=O)C(C)Sc2nc(-c3ccccc3)cc(C(F)(F)F)n2)CC1` (configuration not stated), the survival is -1% (active).

Source of the values: PubChem BioAssay AID463173 (ICCB-Longwood Screening Facility, Harvard Medical School, 2010).
